Shown are actives, neighbours in structure and some others; about 4.8% of the full set was active somewhere.
DRD3 antagonist – qHTS of D3 Dopamine Receptor Antagonist: qHTS; D(3) dopamine receptor (Homo sapiens), P35462; D3R cells, DiscoveRx beta-arrestin luminescence, antagonist mode; active compounds read low; max response, negative = inhibition, %; actives 2.5% (n = 360,000); in the data active = max response below about -50%; inconclusive = no clear call, values can overlap the other calls
Target sequence (P35462 whole entry, looked up): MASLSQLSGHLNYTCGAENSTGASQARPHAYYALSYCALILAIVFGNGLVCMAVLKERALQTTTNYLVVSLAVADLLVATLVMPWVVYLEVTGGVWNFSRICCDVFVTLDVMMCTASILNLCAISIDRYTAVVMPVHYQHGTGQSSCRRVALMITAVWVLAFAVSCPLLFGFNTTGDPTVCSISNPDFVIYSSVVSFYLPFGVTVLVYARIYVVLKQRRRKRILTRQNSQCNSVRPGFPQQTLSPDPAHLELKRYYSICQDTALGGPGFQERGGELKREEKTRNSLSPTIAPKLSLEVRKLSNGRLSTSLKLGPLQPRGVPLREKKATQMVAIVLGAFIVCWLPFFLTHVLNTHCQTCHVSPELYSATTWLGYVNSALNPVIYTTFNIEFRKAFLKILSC
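Cells plated overnight at 1500 cells/well, then exposed to library compounds with dopamine controls for 90 minutes at 37 degrees C. DiscoveRx reagent added for 30–60 minutes at room temperature; luminescence read, quantitative HTS format.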
ATXN2 expr inh – Primary qHTS for Inhibitors of ATXN expression; HEK-293 ATXN2-luciferase reporter, luminescence, 24 h; Potency, µM (top dose mostly 57 µM), usual class: inhibitors; actives 0.72% (n = 360,000); note: nearly all actives have a fitted effect of over 55% in size
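ATXN2-luciferase reporter cells (luciferase flanked by upstream and downstream ATXN2 gene portions) were treated 24 h at 37 °C with compounds at up to 57 uM. SteadyGlo luminescence gave expression; GF-AFC fluorescence gave viability.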
TGFb SMAD3 inh – qHTS for Inhibitors of TGF-b; AID 588855, 2011; Potency, µM (titrated, usually from 46.1 µM), actives largely listed as inhibitors; HepG2 CAGA-GFP TGF-b/SMAD3 reporter, GFP fluorescence, 18 h; TGF-beta stimulated, 500 pg/mL final; actives 1.2% (n = 410,000); note: nearly all actives have a fitted effect of over 65% in size
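Using HEPG2 CAGA-GFP reporter cells at 1000 cells/well, we pinned test compounds, stimulated with recombinant TGF-beta (500 pg/mL final) and measured total well GFP after 18 h.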
HepG2 tox – qHTS for Inhibitors of TGF-b: Cytotox Counterscreen; HepG2 CAGA-GFP viability, ATP luminescence, 18 h; Potency, µM (series often up to 46.1 µM), most hits filed as cytotoxic; actives 0.76% (n = 410,000); AID 588856, 2011
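HepG2 CAGA-GFP cells (1000/well, DMEM with 1% FBS) received compound, then TGF-beta at 500 pg/mL final, and were incubated 18 hours at 37 degrees C. Viability was read by CellTiter-Glo luminescence. Media-only wells were set as complete cell-killing and DMSO as no toxicity.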
D3 ag – qHTS of D3 Dopamine Receptor Agonist: qHTS; D(3) dopamine receptor (Homo sapiens), P35462; D3R DiscoveRx beta-arrestin cells, luminescence, 90 min; max activation, %; actives 0.58% (n = 410,000); AID 652048, 2013; in the data active = max activation above about 30%
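Cells at 1500/well, incubated overnight, then treated with pinned compounds (dopamine as control) for 90 min at 37 degrees C. DiscoveRx reagent added for 30 - 60 minutes at room temperature; luminescence read.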
ATXN viability – Viability Counterscreen for Primary qHTS for Inhibitors of ATXN expression; S2 cells (HEK-293 line with an ATXN2-luciferase reporter) viability, CellTiter-Fluor protease fluorescence, 24 h; Potency, µM (highest dose often 56.7 µM), most hits filed as cytotoxic; actives 0.49% (n = 400,000); AID 651635, 2014; note: nearly all actives have a fitted effect of over 40% in size
Of the large screens only hits and unclear results are named; the others gave an inactive call; ! = not confirmed by another sample. Unless noted, calls come from the whole dose curve; as a rule, active = well fitted curve in the direction sought with a large enough effect; inconclusive = small, poorly fitted or top-dose-only effect, or another doubt; inactive = no such curve, though single readings can be large; an effect the other way counts as inactive or inconclusive.

Cc1ccc(NCC(=O)N/N=C\c2ccc([N+](=O)[O-])o2)cc1	TGFb SMAD3 inh 11.2µM, HepG2 tox 12.6µM
Cc1ccc(/C=N/Nc2ccnc3cc(Cl)ccc23)c(C)c1	ATXN2 expr inh 35µM, TGFb SMAD3 inh inconclusive, HepG2 tox 14µM, ATXN viability inconclusive
N[C@@H](CCC(=O)N[C@@H](CS)C(=O)NCC(=O)O)C(=O)O	none (no result: DRD3 antagonist, TGFb SMAD3 inh, HepG2 tox)
Brc1ccc2c(c1)CN1CCCC1=N2	DRD3 antagonist -50.2 (no result: ATXN2 expr inh)
COC1=Nc2ccccc2N2CCN=C12	none
CC(C)(C)OC(=O)N(CCc1ccccc1)Cc1ccc(OCc2cccc(NC(=O)C3CCCC3)c2)cc1	none
Cc1cnn(C(=O)c2cc(-c3ccccc3)nc3ccccc23)c1	TGFb SMAD3 inh inconclusive, HepG2 tox 10µM
Cc1ccc(N(CC(=O)NCCc2ccc(F)cc2)S(=O)(=O)c2ccc(Cl)c([N+](=O)[O-])c2)c(C)c1	ATXN2 expr inh inconclusive, TGFb SMAD3 inh inconclusive, HepG2 tox 11µM, ATXN viability inconclusive
CC(C)(C)n1[nH]c2c3c(ccc2c1=O)C(=O)c1ccccc1C3=O	TGFb SMAD3 inh 10µM, HepG2 tox 6.3µM, ATXN viability inconclusive
CCCCn1c(C2CC(=O)N(c3ccc(OCC)cc3)C2)nc2ccccc21 (stereo not given)	TGFb SMAD3 inh inconclusive, ATXN viability inconclusive (no result: DRD3 antagonist)
CC(=O)c1cccc(-c2ccc3c(=O)[nH]c(Nc4ccccc4)cc3c2)c1	D3 ag 31
CCOC(=O)c1ccn(-c2nc(-c3cccc(OC)c3)cc(C(F)(F)F)n2)n1	ATXN2 expr inh inconclusive, ATXN viability inconclusive (no result: DRD3 antagonist)
CCOC(=O)c1c(C)c(-c2ccccc2)n(CC(=O)Nc2cc(OC)cc(OC)c2)c1C	TGFb SMAD3 inh inconclusive (no result: DRD3 antagonist)
Cc1cccc(NC(=O)C(=O)c2cc(C)n(-c3ccccc3)c2C)c1C	none (no result: DRD3 antagonist)
CCCNC(=O)NC(=O)CN1C(=O)NC(C)(c2ccc(C)cc2)C1=O (stereo not given)	none
N#Cc1nc(COc2ccc(Br)cc2)oc1N1CCN(Cc2ccccc2)CC1	none
COc1cc(-c2nc(-c3cccc(C)c3)no2)cc(OC)c1OC	D3 ag 58
COc1ccc(-c2nc3ccccc3n3c(-c4ccc(OC)cc4)c4c(=O)n(C)c(=O)n(C)c4c23)cc1	none (no result: DRD3 antagonist)
O=[N+]([O-])c1ccc2c(c1N1CCCCC1)=NC1(CCCCC1)[N+]=2[O-]	ATXN viability inconclusive
CC(C)Nc1nc(NC(C)C)nc(N(C)C(N)=O)n1	none
Cc1cc(C)cc(NC(=O)c2ccc([N+](=O)[O-])o2)c1	DRD3 antagonist inconclusive, ATXN2 expr inh inconclusive, TGFb SMAD3 inh 11µM, HepG2 tox 13µM, ATXN viability inconclusive
CCOC(=O)c1cc(-c2ccccc2)n(CC(=O)Nc2ccccc2OCC)c1C	none (no result: DRD3 antagonist, ATXN2 expr inh, ATXN viability)
Cc1ccc(-c2nnc3ccc(SCC(=O)N4CCCc5ccccc54)nn23)cc1	ATXN2 expr inh inconclusive, ATXN viability 8.9µM
Cc1ccc(NC(=S)NCc2ccccc2)c(C)c1	none
COc1cc(/C=N/Nc2snc(SC)c2C#N)cc(OC)c1OC	ATXN2 expr inh 3.2µM, TGFb SMAD3 inh inconclusive, ATXN viability inconclusive
CCOC(=O)C1CCN(C2=NC(=O)/C(=C/c3ccc(Cl)cc3)S2)CC1	none
Cc1cccc(NC(=O)C(=O)NCC(c2cccnc2)N2CCOCC2)c1 (stereo not given)	none (no result: DRD3 antagonist)
COc1ccc(OC)c(NC2=NC3(CCCC3)N=C(N)N2)c1	DRD3 antagonist -58
CC[C@]12c3[nH]c4ccc(OC)cc4c3CCN1C(=O)C(CC(=O)NCC13CC4CC(CC(C4)C1)C3)C[C@@H]2C(=O)N1CCN(C(=O)C2CC2)CC1 (stereo not given in full)	ATXN2 expr inh inconclusive, TGFb SMAD3 inh inconclusive, ATXN viability inconclusive
O=c1c2c3c(sc2n(CCN2CCOCC2)c(=O)n1Cc1ccco1)CCCCC3	none
CCCOc1ccc(C(=O)NNC(=S)NC(=O)c2cc(-c3ccccc3)nc3ccccc23)cc1	DRD3 antagonist -55
COc1cc(/C=C/c2nc(C#N)c(NC3CCCCC3)o2)cc(OC)c1OC	TGFb SMAD3 inh inconclusive (no result: DRD3 antagonist, ATXN2 expr inh, ATXN viability)
Cc1nc([N+](=O)[O-])c(Br)n1CC(=O)c1ccc2ccccc2c1	ATXN2 expr inh inconclusive, TGFb SMAD3 inh inconclusive, HepG2 tox 10µM, ATXN viability 32µM
CCN(CC)C(=O)C1=C(C)N(CCCOC)C(=O)C(CC(=O)NC2CC2)C1 (stereo not given)	DRD3 antagonist -115.6
CN(C)c1ccc(C=O)c(Cl)c1	none (no result: DRD3 antagonist, ATXN2 expr inh, D3 ag, ATXN viability)
CCCCC1CCC(C(=O)N2CC(=O)Nc3ccc(C)cc3C2c2ccc(F)cc2)CC1 (stereo not given)	ATXN viability inconclusive (no result: DRD3 antagonist)
Cc1ccccc1C(=O)OCc1cc(=O)n2nc(C3CCCCC3)sc2n1	none (no result: DRD3 antagonist)
O=c1c2oc3ccccc3c2n(Cc2ccccc2Cl)c(=O)n1Cc1ccc2c(c1)OCO2	none (no result: DRD3 antagonist, ATXN2 expr inh, ATXN viability)
Cc1cccc(NCc2nnc3n2CCCCC3)c1C	none (no result: DRD3 antagonist)
CC(C)(C)c1ccc(-c2nc3cc(NC(=O)c4cccc(Br)c4)ccc3o2)cc1	none (no result: DRD3 antagonist)
CCCCCn1c(NCc2ccc(OC)cc2)nc2ccccc21	ATXN2 expr inh inconclusive, TGFb SMAD3 inh 12.6µM, ATXN viability inconclusive (no result: DRD3 antagonist)
C/C=C1\COC(C(=O)NCCOCCO)(C(F)(F)F)C=C1C=C1CCCCC1 (stereo not given)	TGFb SMAD3 inh 13µM (no result: DRD3 antagonist, ATXN2 expr inh, D3 ag, ATXN viability)
COCCNC(=O)Cn1cnc([N+](=O)[O-])n1	DRD3 antagonist -71
CCOC(=O)c1sc(N2N=C(C)/C(=C\c3ccc(OCC(=O)OC)cc3)C2=O)nc1C	DRD3 antagonist -70
O=C1Cc2c(-c3ccccc3)cc(-c3cccc(Cl)c3)nc2-c2ccccc2N1	ATXN2 expr inh inconclusive, HepG2 tox 0.89µM, ATXN viability inconclusive
CN(CC(=O)Nc1cccc(F)c1)S(=O)(=O)c1ccc2c(c1)n(C)c(=O)c(=O)n2C	none (no result: DRD3 antagonist)
CC(C)NC(=O)[C@H](CSCc1ccccc1)N1Cc2ccccc2C1=O	ATXN2 expr inh inconclusive
COC(=O)c1cccc(NC(=O)Nc2ccc(Cl)c(Cl)c2)c1	ATXN2 expr inh inconclusive, TGFb SMAD3 inh inconclusive, HepG2 tox 11µM

Source: PubChem (National Center for Advancing Translational Sciences (NCATS))
